Inconclusive results are not listed. A call without a number means that no potency is given here. Active and inactive are the calls of the source. Calls follow the shape of the dose curve; as a rule, active = well fitted curve in the direction sought with a large enough effect; inconclusive = small, poorly fitted or top-dose-only effect, or another doubt; inactive = no such curve, though single readings can be large; an effect the other way counts as inactive or inconclusive.
Tests used:
[1] = molecular target: Aldehyde dehydrogenase, mitochondrial (Homo sapiens) (UniProt P05091); assay: qHTS for Inhibitors of the Aldehyde Dehydrogenase Family (ALDH2) Primary screen (AID 2061308); settings: ALDH2 enzyme inhibition qHTS, 1536-well; series mostly up to 56 µM; also: nearly all actives have a fitted effect of over 55% in size
[2] = molecular target: Retinaldehyde dehydrogenase 3 (Homo sapiens) (UniProt P47895); assay: qHTS for Inhibitors of the Aldehyde Dehydrogenase Family (ALDH1A3) Primary screen (AID 2061315); settings: ALDH inhibition qHTS; series mostly up to 56 µM

COC(=O)c1ccccc1NC(=O)c1ccc(F)cc1F
Potency [1]: inactive
Potency [2]: inactive

Cc1cc2c(s1)c1cnn(Cc3cccc4cccnc34)c(=O)c1n2C
Potency [1]: inactive
Potency [2]: inactive

Cc1cccc(-n2cnc3cc(C(=O)N4CCCC4)ccc32)c1
Potency [1]: inactive
Potency [2]: inactive

C[C@@H]1[C@H](O)[C@@H]2OC(=O)C3=C2[C@H](CCC3)[C@@]12C[C@@H](c1ccoc1)OC2=O
Potency [1]: inactive
Potency [2]: inactive

Cc1cc(OCCCSc2nc(-c3ccc(C(C)(C)C)cc3)nc3cc(=O)[nH]n23)ccc1Cl
Potency [1]: inactive
Potency [2]: inactive

O=C1CCc2cc(S(=O)(=O)Nc3ccc(Cl)c(Cl)c3)c(F)cc2N1
Potency [1]: inactive
Potency [2]: inactive

COc1cc(O)c(C(CC(=O)N2CCC(Cc3ccccc3)CC2)c2ccc(OC)c(OC)c2)c(OC)c1 (stereo not given)
Potency [1]: inactive
Potency [2]: inactive

Cc1ccc(C)c(-c2cc(C(F)(F)F)nn2-c2ccc(S(N)(=O)=O)cc2)c1
Potency [1]: inactive
Potency [2]: inactive

O=C(O)c1c(-c2ccccc2)no[n+]1[O-]
Potency [1]: inactive
Potency [2]: inactive

Fc1ccc(Nc2cc(-c3ccccc3)nc(-c3ccncc3)n2)cc1F
Potency [1]: inactive
Potency [2]: inactive

Cc1cc(-c2ccccc2)n2ncc(C(=O)Nc3ccccc3Sc3ccccc3)c2n1
Potency [1]: inactive
Potency [2]: inactive

Cc1cn2c(-c3cn[nH]c3)cnc2c(Nc2ccc(C(=O)N3CCNCC3)cc2F)n1
Potency [1]: inactive
Potency [2]: inactive

CCOc1cc(CCNC(=O)c2cc3sccc3n2Cc2ccccc2)cc(F)c1OCC
Potency [1]: inactive
Potency [2]: inactive

O=S(=O)(Nc1cccc2cccnc12)c1ccccc1
Potency [1]: inactive
Potency [2]: inactive

COc1cccc(C2c3c(ncn(-c4ccccn4)c3=N)Oc3ccc4ccccc4c32)c1 (stereo not given)
Potency [1]: inactive
Potency [2]: inactive

Cc1cc2c(s1)c1cnn(Cc3ccc(F)c(F)c3)c(=O)c1n2C
Potency [1]: inactive
Potency [2]: inactive

Cc1ccc(-c2cc(C(=O)N3CC[S+](=O)([O-])CC3)c3ccccc3n2)cc1C
Potency [1]: inactive
Potency [2]: inactive

CCOc1ccccc1-c1nnc2n1N=C(c1ccc(OC)c(OC)c1)CS2
Potency [1]: inactive
Potency [2]: inactive

COc1cc(-c2nc(Nc3ccc(F)c(F)c3)c3ccccc3n2)cc(OC)n1
Potency [1]: inactive
Potency [2]: inactive

Cc1ccc(OCCn2c(CCNC(=O)c3cc(N)ccc3N)nc3ccccc32)cc1
Potency [1]: inactive
Potency [2]: inactive

Cn1nnnc1Sc1ncnc2scc(-c3ccsc3)c12
Potency [1]: inactive
Potency [2]: inactive

O=C(NC(c1ccco1)c1cc(Cl)c2cccnc2c1O)c1ccsc1 (stereo not given)
Potency [1]: inactive
Potency [2]: inactive

CCN(CC)CCn1c(-c2ccccc2)nc2c(NCCOC)nc(C)nc21
Potency [1]: inactive
Potency [2]: inactive

C=C1C(O)C(O)C2(CC3C(C)=CCC4C(C)(CO)CCCC34C)OC2C1O (stereo not given)
Potency [1]: inactive
Potency [2]: inactive

COc1cccc(C2c3c(ncn(-c4ccccc4Cl)c3=N)Oc3ccc4ccccc4c32)c1 (stereo not given)
Potency [1]: inactive
Potency [2]: inactive

CCCc1cc(F)c(S(=O)(=O)N2CCN(S(=O)(=O)c3ccc4c(c3)OCCO4)CC2)cc1F
Potency [1]: inactive
Potency [2]: inactive

COc1ccc2c(=O)n3nc(Nc4cccc(N5CCN(C)CC5)c4)sc3nc2c1
Potency [1]: inactive
Potency [2]: inactive

CC1=C(C(=O)n2ccc3ccccc32)C(c2ccccc2Br)N=C(Nc2nc3ccccc3o2)N1 (stereo not given)
Potency [1]: inactive
Potency [2]: inactive

O=C(Nc1nc(-c2ccccc2)cs1)c1ccncc1NS(=O)(=O)c1cccs1
Potency [1]: inactive
Potency [2]: inactive

CCOc1ccc(C(=O)Nc2ccc(-c3nc4ccccc4s3)cc2)cc1[N+](=O)[O-]
Potency [1]: inactive
Potency [2]: inactive

Cc1cc(C)nc(NC(=S)N2CCN(c3cc(C(F)(F)F)nc4ccccc34)CC2)c1
Potency [1]: inactive
Potency [2]: inactive

Cc1cc(C(C#N)c2ccc(Cl)cc2)c(Cl)cc1NC(=O)c1cc(I)cc(I)c1O (stereo not given)
Potency [1]: inactive
Potency [2]: inactive

O=[S+]([O-])(Nc1cnc2ccccc2c1)c1ccc(NCc2ccc(Cl)cc2O)cc1
Potency [1]: inactive
Potency [2]: inactive

Cc1ccc(-c2cc(C(=O)Nc3ccc(S(=O)(=O)N(C)C)cc3)c3ccccc3n2)cc1C
Potency [1]: inactive
Potency [2]: inactive

Cc1cccc(-c2ccc3ncnc(NCc4cccnc4)c3c2)c1
Potency [1]: inactive
Potency [2]: inactive
